IL-1B inflam inh: blocks inflammasome-driven IL-1 beta release | THP-1 LPS/ATP IL-1B secretion, AlphaLISA, 16 h; stronger effect = lower value | activity change, % at 57.5 µM | hit rate 4.7% among 360,000 | AID 743279; in the data active means activity change below about -50%; inconclusive means mostly about -30% to -49%
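Secreted IL-1B measured by AlphaLISA bead assay after 16 h compound exposure of THP-1 cells; compounds (final up to 57.5 uM) added 1 h before LPS (250 ng/mL) and ATP (1.25 mM) stimulation; lower signal means less secretion.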
ELG1 DNA repair: blocks ELG1-dependent DNA repair in HEK293T cells; hit rate 2.3% among 330,000; Potency, µM (doses to about 46.1 µM), without a hit: at the highest dose activity change, negative = inhibition, hits mostly inhibitors; HEK293T ELG1-luciferase reporter, luminescence, 16 h; DNA damage induced by 5-fluorouridine; further: potency means the concentration at half of the fitted maximal effect; nearly all actives have a fitted effect of over 55% in size
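5-Fluorouridine DNA damage + compound/DMSO, 2,000 cells/well, 16 h, 37 °C/5% CO2. ONE-Glo, 30 min RT, luminescence. Readout = decrease in reporter signal.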
TDP1 cell CPT: growth inhibition of DT40 Tdp1-/-;hTDP1 cells with camptothecin (screen for TDP1 inhibitors) | chicken DT40 Tdp1-/-;hTDP1 cells + 20 nM CPT, ATP luminescence, 48 h | Potency, µM (highest dose often 46.2 µM), for inactives: at the highest dose activity change, negative = growth inhibition, actives largely listed as inhibitors | hit rate 12% among 420,000; further: potency means the concentration at half of the fitted maximal effect; nearly all actives have a fitted effect of over 55% in size
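Cell growth measured by CellTiter-Glo luminescence after a minimum 48 h, 37 C compound exposure with 20 nM CPT in Tdp1-knockout DT40 cells stably expressing hTDP1, seeded 400/well; qHTS titration format.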
HT1080-NT tox: kills 2HG-producing HT-1080-NT fibrosarcoma cells; HT-1080-NT fibrosarcoma viability, CellTiter-Glo ATP luminescence, 48 h; AID 686970; Potency, µM (series often up to 46.1 µM), inactives show at the highest dose activity, negative = less viability, actives largely listed as cytotoxic; hit rate 1.6% among 360,000;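 further: NT is the 2HG producing partner of a matched IDH1 knockdown line; potency means the concentration at half of the fitted maximal effect; 0% = DMSO-treated cells and -100% = media-only wells without cells; nearly all actives have a fitted effect of over 55% in size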
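HT-1080-NT fibrosarcoma cells (2HG-overproducing), 750 cells/well in RPMI with 5% FBS, dosed after 2 h and incubated 48 h at 37C. CellTiter-Glo luminescence normalized to DMSO and no-cell wells; concentration-response curves fitted and classed.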
TDP1 cell noCPT: qHTS for Inhibitors of human tyrosyl-DNA phosphodiesterase 1 (TDP1): qHTS in cells in absence of CPT; Potency, µM (doses to about 46.2 µM), for inactives: top-dose activity change, negative = growth inhibition, hits mostly inhibitors; DT40 Tdp1-/- hTDP1 cells, no CPT, ATP luminescence, 48 h; AID 686978, 2013; hit rate 15% among 420,000; further: potency means the concentration at half of the fitted maximal effect; nearly all actives have a fitted effect of over 55% in size
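A cellular qHTS used chicken DT40 cells lacking endogenous Tdp1 but carrying stably transfected human TDP1. Compounds were applied without camptothecin, and cell growth kinetics were judged by ATP-dependent luminescence after ≥48 hr.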
HT1080 IDH1KD tx: kills HT-1080 cells with IDH1 knockdown; HT-1080 IDH1 knockdown viability, ATP luminescence, 48 h; Potency, µM (titrated, usually from 46.1 µM), without a hit: at the top dose activity, negative = toxicity, usual class: cytotoxic; hit rate 2% among 360,000;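 further: potency means the concentration at half of the fitted maximal effect; 0% = DMSO wells and -100% = cell-free medium wells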
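In this qHTS, HT-1080 cells depleted of IDH1 are exposed for 48 h at 37 °C to compound titrations. Toxicity is scored from CellTiter-Glo luminescence, with DMSO as full viability and medium alone as none.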
Active calls of the source: *. This is a sample that favours compounds with a hit; in the whole collection about 19% have one here. Unless noted, the call rests on the fitted dose curve; in most records, active means well fitted curve in the direction sought with a large enough effect; inconclusive means small, poorly fitted or top-dose-only effect, or another doubt; inactive means no such curve, though single readings can be large; an effect the other way counts as inactive or inconclusive. Unless noted, on the % scale 0 is the no-effect control and ±100 the full control effect.

Results for COc1ccc(CC(=O)Nc2c(C(=O)Nc3ccc(F)cc3)oc3ccccc23)cc1OC ?
TDP1 cell CPT: 11.6µM*; TDP1 cell noCPT: 20.6µM*

How did O=C1NC(=O)/C(=C\c2ccc(O)cc2O)S1 do in these assays?
IL-1B inflam inh: inconclusive; ELG1 DNA repair: inconclusive; TDP1 cell CPT: -23.2%; HT1080-NT tox: -10.9%; TDP1 cell noCPT: inconclusive; HT1080 IDH1KD tx: -22.7%

Results for O=C(CCc1nnc2n(Cc3ccccc3Cl)c(=O)c3ccccc3n12)Nc1ccc(F)c(F)c1 ?
TDP1 cell CPT: 23.1µM*; TDP1 cell noCPT: 20.6µM*

How did C=CCN(Cc1ccc(Cl)s1)C(=O)c1cc(S(=O)(=O)N2CCOCC2)ccc1F do in these assays?
IL-1B inflam inh: 17.8; ELG1 DNA repair: -19.7%; TDP1 cell CPT: 18.4µM*; HT1080-NT tox: -3.3%; TDP1 cell noCPT: 13µM*; HT1080 IDH1KD tx: -10.5%

What do the screens show for `O=C(NCCOc1ccccc1)c1ccc2c(c1)S(=O)(=O)c1cc(Cl)ccc1C2=O`?
IL-1B inflam inh: -1.1; ELG1 DNA repair: -21.6%; TDP1 cell CPT: inconclusive; HT1080-NT tox: -3.0%; TDP1 cell noCPT: inconclusive; HT1080 IDH1KD tx: -0.1%

What do the screens show for `CN(c1ccccc1)S(=O)(=O)c1ccc(C(=O)OCC(=O)NCc2cccs2)cc1`?
IL-1B inflam inh: 0.0; ELG1 DNA repair: -12.0%; TDP1 cell CPT: inconclusive; HT1080-NT tox: -27.3%; TDP1 cell noCPT: inconclusive; HT1080 IDH1KD tx: -14.1%

Results for CC(C)NC(=O)C1C(c2ccc(C(F)(F)F)cc2)=Nc2ccccc2N1C(=O)c1cccc(C(F)(F)F)c1 (stereo not drawn) ?
IL-1B inflam inh: 37.4; TDP1 cell CPT: inconclusive; HT1080-NT tox: -0.3%; TDP1 cell noCPT: inconclusive; HT1080 IDH1KD tx: -0.1%

What do the screens show for `Cc1ccc(-c2nnc(SCC(=O)N/N=C/c3ccc(C)s3)n2-c2ccc(C)cc2)cc1`?
IL-1B inflam inh: -24.9; ELG1 DNA repair: inconclusive; TDP1 cell CPT: inconclusive; HT1080-NT tox: -26.9%; TDP1 cell noCPT: 29.1µM*; HT1080 IDH1KD tx: -25.3%

How did COc1ccccc1-c1cc(C(F)(F)F)nc(S(=O)(=O)CCCC(=O)Nc2cc(C)on2)n1 do in these assays?
IL-1B inflam inh: -101.8*; ELG1 DNA repair: inconclusive; TDP1 cell CPT: 0.92µM*; HT1080-NT tox: 9.2µM*; TDP1 cell noCPT: 1.03µM*; HT1080 IDH1KD tx: 4.11µM*

Results for CC(C)CNc1ncnc2c1ncn2[C@H]1CN(Cc2ccco2)C[C@@H](CO)O1 ?
IL-1B inflam inh: 19.1; TDP1 cell CPT: -28.5%; HT1080-NT tox: 8.8%; TDP1 cell noCPT: -25.1%; HT1080 IDH1KD tx: 7.2%

How did Cc1ccc(C23CC4CC(CC(C(=O)NN)(C4)C2)C3)cc1 do in these assays?
IL-1B inflam inh: 0.0; ELG1 DNA repair: -6.4%; TDP1 cell CPT: -21.0%; HT1080-NT tox: -9.5%; TDP1 cell noCPT: -2.5%; HT1080 IDH1KD tx: -7.8%

How did CCS(=O)(=O)NCCCCc1ccccc1 do in these assays?
IL-1B inflam inh: inconclusive; ELG1 DNA repair: 6.6%; TDP1 cell CPT: 2.6%; HT1080-NT tox: 1.5%; TDP1 cell noCPT: -4.1%; HT1080 IDH1KD tx: 0.0%

How did CCOc1ccc(NC(=S)NC(=O)c2ccco2)cc1 do in these assays?
IL-1B inflam inh: 25.1; ELG1 DNA repair: inconclusive; TDP1 cell CPT: -26.4%; HT1080-NT tox: 14.5%; TDP1 cell noCPT: 29.1µM*; HT1080 IDH1KD tx: 6.9%

What do the screens show for `CN(C)C(=O)CSc1nc(-c2ccccc2)nc2c1CCCC2`?
IL-1B inflam inh: -69.7*; ELG1 DNA repair: -27.4%; TDP1 cell CPT: inconclusive; HT1080-NT tox: -27.6%; TDP1 cell noCPT: inconclusive; HT1080 IDH1KD tx: inconclusive

Results for NCCCN(Cc1ccccc1)c1ccc(Br)cn1 ?
TDP1 cell CPT: 11.2µM*; HT1080-NT tox: -26.7%; TDP1 cell noCPT: inconclusive; HT1080 IDH1KD tx: -19.4%
